Compound activity as filed in PubChem BioAssay.
Hits are enriched below; roughly 3.5% of the tested compounds scored in any of these assays.
TEAD-YAP inh: TEAD-YAP interaction inhibition. HEK-TIYL cells, TEAD-Gal4/YAP UAS-luciferase luminescence. inhibition, % at 9.12 µM. AID 1259422. 1.4% of 640,000 active; in the data active means inhibition above about 32%
MITF primary: human MITF inhibition, primary screen; AID 1259374; 0.91% of 650,000 active; AlphaScreen MITF homodimerization, bead proximity signal; inhibition, % at 2.6 µM; in the data active means inhibition above about 50%
GPR151 ag: human GPR151 activation. 1% of 650,000 active. activation, % at 11.2 µM. Q8TDV0. AID 1508602. PathHunter beta-arrestin GPR151 cells, luminescence; in the data active means activation above about 4.9%
FBW7 activator: activators of human E3 ligase FBW7; AlphaScreen FBW7–phospho-cyclin E peptide binding, activator screen; normalized activity (activation), % at 26.1 µM; 0.13% of 650,000 active; in the data active means normalized activity above about 1.9%;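 further: purified mutant Fbw7 with reduced substrate affinity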
Target sequence (Q969H0 whole entry, looked up): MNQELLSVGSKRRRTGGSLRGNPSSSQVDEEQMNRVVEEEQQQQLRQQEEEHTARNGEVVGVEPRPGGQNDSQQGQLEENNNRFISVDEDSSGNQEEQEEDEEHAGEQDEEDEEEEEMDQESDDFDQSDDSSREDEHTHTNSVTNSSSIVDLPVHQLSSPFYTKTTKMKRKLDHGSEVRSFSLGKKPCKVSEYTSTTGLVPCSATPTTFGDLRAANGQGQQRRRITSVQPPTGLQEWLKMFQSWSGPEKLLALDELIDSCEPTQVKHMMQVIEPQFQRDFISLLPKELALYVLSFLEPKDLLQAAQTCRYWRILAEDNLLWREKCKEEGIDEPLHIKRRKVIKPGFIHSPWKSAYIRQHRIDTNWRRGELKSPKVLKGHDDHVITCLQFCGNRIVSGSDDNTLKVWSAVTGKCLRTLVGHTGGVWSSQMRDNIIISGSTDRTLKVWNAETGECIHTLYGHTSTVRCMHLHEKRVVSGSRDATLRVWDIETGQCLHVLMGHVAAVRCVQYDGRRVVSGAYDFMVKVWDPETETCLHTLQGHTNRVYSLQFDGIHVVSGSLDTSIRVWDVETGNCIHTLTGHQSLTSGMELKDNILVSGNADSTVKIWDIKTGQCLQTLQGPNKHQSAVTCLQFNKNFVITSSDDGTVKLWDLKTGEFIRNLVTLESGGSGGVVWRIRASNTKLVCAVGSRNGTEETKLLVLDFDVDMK
MITF confirm: human MITF inhibition, confirmation; shares compounds with MITF primary; AlphaScreen MITF homodimerization, biotin/His-MITF beads; inhibition, % at 2.6 µM; 16% of 4,700 active;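 active means inhibition above a cutoff derived from the DMSO control wells, cut at about 28% in these data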;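 further: inhibitors lower the bead chemiluminescence by keeping MITF from dimerizing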
AS interf DR: counter-screen: compounds optically interfering with AlphaScreen | 6% of 480 active | shares compounds with MITF primary | AlphaScreen optical interference counterscreen, cell-free | IC50, µM; call rule not given here
AlphaScreen intf2: AlphaScreen optical interference, counter-screen; inhibition, % at 2.6 µM; 7.6% of 4,700 active; AID 1259376; shares compounds with MITF primary; LysRS AlphaScreen counterscreen, signal interference, triplicate;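 active means inhibition above a cutoff derived from the DMSO control wells, cut at about 30% in these data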
Of the large screens only hits and unclear results are named; the others gave an inactive call (follow-up assays come after a bar, where shown).

O=C(Nc1cc([N+](=O)[O-])ccc1C(=O)NCCc1ccccc1)c1ccccc1	MITF primary 67 | MITF confirm inactive | AlphaScreen intf2 inactive
COc1cc(OC)c(OC)cc1CN1CCN(Cc2ccco2)CC1	MITF primary 81 | MITF confirm inactive | AlphaScreen intf2 inactive
CCOC(=O)c1c(NC(=O)CN2CCN(CC)CC2)sc(C)c1C	MITF primary 86 | MITF confirm inactive | AlphaScreen intf2 inactive
O=C(Nc1ccc2oc(-c3cccc4c(Br)cccc34)nc2c1)c1cc([N+](=O)[O-])ccc1Cl	none
CCOC(=O)CNS(=O)(=O)c1cc(-c2nnc(Nc3cccc(C)c3)c3ccccc23)ccc1C	MITF primary 80 | MITF confirm inactive | AlphaScreen intf2 inactive
CCNC(=O)c1ccccc1NC(=O)c1cccc(S(=O)(=O)N2CCCC2)c1	none
CC(O)CNCCCOc1ccc(Cl)cc1C(C)(C)C (stereo unspecified)	MITF primary 52.4 | MITF confirm inactive | AlphaScreen intf2 57.2
CCOc1ccc2nc(N3CCCC3C(=O)NCc3ccc4ncccc4c3)nc(C)c2c1 (stereo unspecified)	none
O=C1S/C(=C\c2ccco2)C(=O)N1c1ccccc1Cl	MITF primary 78 | MITF confirm 79 | AS interf DR inactive | AlphaScreen intf2 inactive
CCN(CC)C(=O)C1CCCN(Cc2ccc([N+](=O)[O-])o2)C1 (stereo unspecified)	MITF primary 56 | MITF confirm inactive | AlphaScreen intf2 inactive
O=C(O)CCN1C(=O)/C(=C/c2cccc(O)c2)SC1=S	none
O=C(NC1CC1)C1CCN(C2CCN(C(=O)Cc3ccc(F)cc3)CC2)CC1	none
c1cncc(C(c2nnnn2C2CCCCC2)N2CCN3CCCC3C2)c1 (stereo unspecified)	none
O=C1Nc2ccccc2/C1=C/c1nc2ccccc2c(=O)n1-c1cccc([N+](=O)[O-])c1	none
N#Cc1c(NC(=S)NC(=O)c2cccc(F)c2)sc2c1CCCCCC2	none
O=C(Nc1cccc([N+](=O)[O-])c1)c1ccc(C(F)(F)F)cc1	none
Cc1cc(S(=O)(=O)N2CCN(Cc3ccc(Cl)cc3)CC2)ccc1-n1cnnn1	MITF primary 60.0 | MITF confirm inactive | AlphaScreen intf2 inactive
c1ccc2c(c1)ncn2CC1CCN(Cc2cn3ccccc3n2)CC1	MITF primary 89 | MITF confirm 29 | AS interf DR inactive | AlphaScreen intf2 inactive
CC(C)N(CCNc1nc(NC2CCN(Cc3ccccc3)CC2)nc2c1ncn2C1CCCCC1)C(C)C	MITF primary 58 | MITF confirm inactive | AlphaScreen intf2 inactive
O=C(N/N=C/c1ccccn1)C1=NNC(=O)C1CCO (stereo unspecified)	MITF primary 65.3 | MITF confirm 30.5 | AlphaScreen intf2 96.5
Cc1ccc(OCCN2CCNCC2)c(C)c1	none
CC(C)(C)NC(=O)C(=O)NN=C1CCCCCC1	none
COc1ccc(OC)c(CN2CCN(Cc3cccn3C)CC2)c1	MITF primary 62.9 | MITF confirm inactive | AlphaScreen intf2 inactive
c1ccc2c(CN3CCN(Cc4c[nH]c5ccccc45)CC3)cccc2c1	MITF primary 74 | MITF confirm inactive | AlphaScreen intf2 inactive
CCC(C)NCCOc1ccccc1C (stereo unspecified)	none
Cc1ccc(NC(=O)CN(C)C2CCN(C)CC2)c(Cl)c1	MITF primary 67 | MITF confirm inactive | AlphaScreen intf2 inactive
CCCCC/C=C/C=C1/C(=O)C=C[C@@H]1C/C=C\CCCC(=O)NCCCCCNC(=O)CCCCC1SC[C@@H]2NC(=O)N[C@H]12 (stereo partly specified)	MITF primary 124 (no result: TEAD-YAP inh, FBW7 activator) | MITF confirm 124 | AlphaScreen intf2 101
COc1ccc([N+](=O)[O-])cc1NC(=O)c1cnc(N2CCN(c3ccccn3)CC2)c2ccccc12	none
CCCC(=O)Nc1c2c(nn1-c1cccc(Cl)c1)CS(=O)(=O)C2	none
COc1ccc(-c2ccc(NCc3cccs3)nn2)cc1OC	none
CCOC(=O)C1CCN(C(=O)c2ccc(N3CC4CC(C3)c3cccc(=O)n3C4)c(NC(=O)c3ccc(F)cc3)c2)CC1 (stereo unspecified)	none
O=C(Nc1ccc2[nH]ncc2c1)[C@H]1CCN(C(=O)[C@H](O)CSc2ccc(Br)cc2)C1	none
